The structures appear in SMILES notation. The panel holds about 83,000 compounds, 20% with a hit somewhere; the sample as a whole holds those more often.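 Results are percent growth after 48 hours of single-concentration exposure. 100 means growth as in untreated cells, lower positive values show inhibition; negative values down to -100 show cell death.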 Unmarked numbers belong to inactive results. Calls of active or inactive are those of the source. How the source made its calls: active means growth percent below 10; inactive means the rest.

In the assay the test system is HL-60(TB) leukemia. In words: NCI-60 one-dose screen, 48 h (100 = growth as untreated, 0 = no growth, -100 = all killed). The settings on record: 10 µM unless noted.
For the molecule `Cc1c(Cl)cccc1NC(=O)c1sc2nc3c(cc2c1N)CN(Cc1ccccc1)CC3`, the growth is -22.9% (active).

`Cc1ccccc1Nc1n[nH]c(Cc2ccccc2)n1`: the growth was 66.9%.

Take `CN(C)c1ccc(/C=C\N=Nc2ccc(Br)cc2)cc1`: the growth was 16.6%.

Take `O=C(c1ccc(Nc2nccc(NCCCNc3ccnc4cc(Cl)ccc34)n2)cc1)N1CCCCC1`: the growth was 22.4%.

Take `O=[N+]([O-])c1cc(S(=O)(=O)Nc2ccccc2)ccc1Cl`: the growth was 71.3%.

Consider `COC(=O)[C@]12CC[C@@H](C)[C@H](C)[C@@H]1C1=CC[C@@H]3[C@@](C)(CC#N)C4=C(C[C@@]3(C)[C@]1(C)CC2)OC[C@]4(C)C=O`, for which the growth was -10.8% (active).

On to `C=CC(=O)Nc1cccc(-c2nc(SC)nc(Nc3cccc(OC)c3)c2C#N)c1`, for which the growth is 42.2%.

In the case of `CCCCCCC/C=N/NC(=O)c1ccc(-n2cc(-c3ccccc3)nn2)cc1`, the growth is 95.2%.

As for `CC(=O)N[C@@H](CNC(=O)c1cc(NC(=O)c2cc(NC(=O)c3cc(NC(=O)c4nccn4C)cn3C)cn2C)cn1C)CC(=O)Nc1cn(C)c(C(=O)Nc2cc(C(=O)Nc3cc(C(=O)Nc4cc(C(=O)NCCCN(C)CCCNC(=O)c5cccc(C(=O)O)c5)n(C)c4)n(C)c3)n(C)c2)n1`, the growth is 109%.

With `Nc1ccccc1NC(=O)c1ccc(-n2nc(-c3ccccc3)c3ccccc32)cc1`, the growth is -4.94% (active).

As for `COc1ccc(/C=C2\CN(C(=O)C(Cl)Cl)C/C(=C\c3ccc(OC)cc3)C2=O)cc1`, the growth is -11.9% (active).

For `CC(C)c1ccc(C(=O)Nc2sc3c(CN(C)C)c(O)ccc3c2C(N)=O)cc1`, the growth was 24.2%.

The record behind these values is PubChem BioAssay (NCI).
